# Screening results (PubChem BioAssay)
# NFkB transloc pot: enhances IL-1B driven NFkB nuclear translocation; activation, % at 2 µM; AID 819; 94,000 tested, 0.3% active; HUVEC IL-1B NFkB p65 nuclear translocation imaging;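 active means activation above 40%, about the mean plus 3 SD, also judged a hit on visual image review; inconclusive means activation above 40% but not a hit on visual review; inactive means activation not above 40% and no visual hit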;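 further: percent activation is computed from the nuclear over cytoplasmic p65 intensity ratio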
# Pyk2 oligo antag: antagonists of human Pyk2 oligomerization. Q14289. Q293 cells, Pyk2 FERM NanoBiT luminescence; stronger effect = lower value. z-score (the deposit names both 25 µM and 10 µM). 99,000 tested, 0.83% active;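 active means Z-score of -3 or lower, scaled per plate to the spread of control and sample wells; inactive means z-score above -3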;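 further: negative z-score means lost luminescence so less FERM oligomerization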
# IL1B cytotox: HUVEC cytotoxicity counter-screen, IL-1B stimulated; HUVEC cell count loss, Hoechst imaging; cell count reduction, % at 2 µM; 94,000 tested, 0.41% active; AID 845;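 active means cell count reduction more than 3 SD above the screen-wide mean, cut at about 70% in these data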;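 further: normalized per plate to untreated control cells as the no-loss baseline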
# FAK inh: blocks human focal adhesion kinase activity. Q05397. biochemical FAK kinase activity assay. inhibition, %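 (tested at 7 µM)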. 97,000 tested, 0.84% active; in the data active means inhibition above about 19%;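 further: 0% = DMSO and 100% = reference compound high control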
# Target sequence (Q05397 whole entry, looked up): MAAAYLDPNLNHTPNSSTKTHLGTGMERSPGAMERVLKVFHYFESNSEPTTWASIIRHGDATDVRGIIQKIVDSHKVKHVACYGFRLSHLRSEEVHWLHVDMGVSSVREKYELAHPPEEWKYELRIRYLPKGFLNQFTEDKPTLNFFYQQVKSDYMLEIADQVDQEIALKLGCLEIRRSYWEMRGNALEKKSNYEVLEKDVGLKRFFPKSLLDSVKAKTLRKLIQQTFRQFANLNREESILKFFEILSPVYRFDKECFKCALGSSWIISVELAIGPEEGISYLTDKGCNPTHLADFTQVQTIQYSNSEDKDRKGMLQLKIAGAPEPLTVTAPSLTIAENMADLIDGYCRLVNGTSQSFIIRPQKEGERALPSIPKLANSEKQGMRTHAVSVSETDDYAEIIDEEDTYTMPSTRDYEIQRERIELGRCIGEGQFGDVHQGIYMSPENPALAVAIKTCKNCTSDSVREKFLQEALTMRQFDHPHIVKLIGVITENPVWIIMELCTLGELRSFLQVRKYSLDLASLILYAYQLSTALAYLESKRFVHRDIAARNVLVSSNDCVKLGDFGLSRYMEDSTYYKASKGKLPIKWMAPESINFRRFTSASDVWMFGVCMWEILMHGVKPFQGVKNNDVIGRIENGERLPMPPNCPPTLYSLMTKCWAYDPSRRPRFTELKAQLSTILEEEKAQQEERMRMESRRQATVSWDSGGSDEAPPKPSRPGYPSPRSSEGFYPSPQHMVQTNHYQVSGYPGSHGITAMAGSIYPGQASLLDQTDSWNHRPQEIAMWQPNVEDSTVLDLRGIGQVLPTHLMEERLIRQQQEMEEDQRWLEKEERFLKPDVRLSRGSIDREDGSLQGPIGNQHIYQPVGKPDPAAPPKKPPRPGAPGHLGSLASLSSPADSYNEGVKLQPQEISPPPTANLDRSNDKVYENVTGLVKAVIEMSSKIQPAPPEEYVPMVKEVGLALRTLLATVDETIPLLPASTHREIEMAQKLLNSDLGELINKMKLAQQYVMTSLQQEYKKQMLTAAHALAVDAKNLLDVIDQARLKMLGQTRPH
# JNK3 blocker: inhibitors of human JNK3 kinase; P53779; purified JNK3 kinase activity, HTS; inhibition, % at 8 µM; 60,000 tested, 0.61% active; in the data active means inhibition above about 17%;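 further: 0% = DMSO and 100% = reference inhibitor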
# NFkB transloc inh: blocks IL-1B driven NFkB nuclear translocation in HUVEC cells; 94,000 tested, 0.43% active; HUVEC IL-1B NFkB p65 nuclear translocation imaging; AID 796; inhibition, % at 2 µM;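 active means inhibition above about 30% together with a positive call from visual inspection of the well image, limit read from the data; inconclusive means inhibition above a set limit but visual check negative; inactive means inhibition not above a set limit, visual check negative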;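 further: nuclear over cytoplasmic p65 intensity ratio measured by imaging; 0% = IL-1B stimulated DMSO wells and 100% = unstimulated DMSO wells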
# Starred values were filed as active, the others as inactive; ? = inconclusive; nt = not tested or not shown. Most compounds without a hit are left out; they make up all but 2.4% or so of the library.
SMILES,NFkB transloc pot,Pyk2 oligo antag,IL1B cytotox,FAK inh,JNK3 blocker,NFkB transloc inh
CCN1C(=O)C2(C(C#N)=C(N)Oc3n[nH]c(C(C)C)c32)c2ccccc21 (centres undefined),18,-0.34,6,-3,4,-18
Cn1nc(-c2ccc(C(=O)NCC3CCCO3)cc2)c2ccccc2c1=O (centres undefined),-6,0.92,90*,0,2,6
CCOc1ccccc1NC(=O)CSc1nnc(CNC(=O)c2ccco2)o1,14,-0.26,-1,0,nt,-14
Cc1cccc2[nH]c(-c3ccc(NC(=O)c4ccco4)cc3)nc12,-6,-0.8,19,6,0,6
CC1(C)CC(=O)c2c(nc3ccccc3c2N)C1,13,-0.36,-28,1,4,-13
O=C1c2ccccc2NC(c2ccncc2)N1c1ccccn1 (centres undefined),-62,-0.01,-6,3,10,62*
CCNc1c2c(nc3ccccc13)CC(C)(C)CC2=O,-97,1.5,79*,-2,nt,97*
CCN(CC(=O)NCc1cccs1)S(=O)(=O)c1ccc(C(C)C)cc1,9,-0.55,1,-6,nt,-9
O=C(NCNC(=O)c1ccccc1)c1ccccc1,11,-0.03,81*,2,nt,-11
Cc1cc(NS(=O)(=O)c2ccc(NC(=O)CCCOc3ccccc3)cc2)no1,45*,2.1,9,-2,-1,-45
O=C(Nc1nc2c(ccc3ccccc32)s1)c1ccco1,10,-3.3*,-11,0,-7,-10
CC1=C(C(=O)OCc2ccc3c(c2)OCO3)C(c2ccccc2OCc2ccccc2)NC(=O)N1 (centres undefined),23,-3.2*,-112,6,nt,-23
CCCN(Cc1cc2cccc(C)c2[nH]c1=O)C(=O)c1cccc(OC)c1,-95,0.32,92*,0,3,95*
CCOC(=O)Nc1nc(-c2ccccc2)c(C(=O)c2ccc(Cl)cc2)s1,-28,-3.4*,48,1,nt,28
Cc1ncsc1CCSc1nc2ccccc2c(=O)n1C,-27,-0.81,80*,11,9,28
O=c1c(-c2ccc3c(c2)OCCO3)coc2cc(O)cc(O)c12,-6,-3.7*,25,3,2,6
COc1ccccc1NC(=S)N1CCC(c2nc3cc(C)c(C)cc3[nH]2)CC1,-56,0.05,-15,1,nt,56*
Cc1ccc2[nH]c(=O)c(CN(Cc3ccccc3)Cc3nnnn3C3CCCC3)cc2c1,-1,0.43,72*,11,1,1
CN1CCN(c2ccc([N+](=O)[O-])cc2/C=N/NC(=O)c2ccc(F)cc2)CC1,-30,0.45,12,12,nt,30*
COCCNC(=O)C(c1cccs1)N(Cc1cccs1)C(=O)Cn1nnc2ccccc21 (centres undefined),-7,-0.22,-8,-2,nt,7
Fc1ccc2[nH]c3c(N4CCN(c5ccccc5)CC4)ncnc3c2c1,nt,-3.4*,nt,nt,-3,nt
COc1cc(/C=c2\s/c(=C(/C#N)C(=O)N3CCCC3)n(-c3ccccc3)c2=O)ccc1O,-3,-3*,-52,-5,4,3
COc1cc(NC(=O)c2ccc(COc3ccccc3Br)o2)cc(OC)c1OC,3,-0.87,19,3,20*,-3
Cc1cccc(/C=N/NC(=O)c2cc3c(s2)-c2ccccc2CC3)c1,-52,0.6,-27,-3,nt,52*
COCCCn1c(C)nc2c(c1=O)c1nc3ccccc3nc1n2CCc1ccccc1,27,-1.6,-25,3,-6,-27
SMILES,NFkB transloc pot,Pyk2 oligo antag,IL1B cytotox,FAK inh,JNK3 blocker,NFkB transloc inh
Cc1ccc(C(=O)CSc2ncnc3sc4c(c23)CCC(C)C4)cc1 (centres undefined),24,0.55,10,-3,nt,-24
Cc1cc(C)c2cc3c(N)c(C(=O)N4CCc5ccccc5C4)sc3nc2c1,4,0.46,-26,2,nt,-4
Cc1cccc(N(CC(=O)NCc2ccc3c(c2)OCO3)C(=O)CCC(=O)Nc2ccccn2)c1C,-1,-3.1*,-14,-1,11,1
Cc1ccc(-c2nn(-c3ccccc3)cc2CN(Cc2ccccc2)C(=O)c2ccco2)o1,46*,0.45,11,1,nt,-46
C=CCn1c(=O)c(C(=O)Nc2nnc(C)s2)c(O)c2ccccc21,nt,nt,nt,nt,-3,nt
COc1cc(C(=O)NCc2cn3ccccc3n2)cc(OC)c1OC,-3,0.08,-24,0,58*,3
CCn1c(=O)c(C(=O)Nn2c(C)nc3ccccc3c2=O)c(O)c2ccccc21,nt,-1.2,nt,nt,1,nt
COc1ccc(NC(=O)CCn2cccc2)cc1,24,0.72,-13,-7,4,-24
O=C(CSc1ccc2ccccc2c1)Nn1cnnc1,50*,-0.53,7,0,nt,-50
COc1ccc(/C=N/NC(=O)c2[nH]ncc2Br)c(OC)c1,-1,0.48,-17,16,nt,1
COc1ccc(NC(=O)CSc2nnc(C3CC3)n2N)cc1,12,2.4,-6,-2,0,-12
O=C(Nc1nnc(C2CC2)s1)C1Cc2ccccc2CN1S(=O)(=O)c1ccccc1F (centres undefined),-1,-3.7*,-6,0,nt,0
COc1ccc(Nc2nc(N)nc(COc3ccc(OC)cc3)n2)cc1,-33,-0.89,-7,-2,nt,33*
c1ccc(Sc2ncnc3c2oc2ccccc23)cc1,3,-1.1,-1,5,nt,-3
CN(C(=O)c1cccc(Nc2ccc(-c3ccc4c(c3)OCCO4)nn2)c1)C1CCCCC1,0,-3.6*,-17,3,nt,0
CC1CCN(CCCCOc2ccccc2[N+](=O)[O-])CC1,0,0.43,-37,0,nt,0
O=C(N/C=C/c1ccc(Cl)cc1)NCc1ccc(Cl)cc1,-1,0.03,6,-8,nt,1
COc1ccc(-c2n[nH]c3c2C(c2ccc(OC)c(OC)c2)N(c2ccccc2)C3=O)cc1 (centres undefined),6,-3*,-2,0,nt,-6
Cn1c(=O)c2c(nc(SCC(=O)Nc3ccc(N4CCOCC4)c(Cl)c3)n2C)n(C)c1=O,nt,nt,nt,nt,0,nt
CCCN(Cc1cc2cc(C)ccc2[nH]c1=O)C(=O)c1cccc(OC)c1,-2,-0.71,-18,-1,6,2
C=CCN1C(=O)C(C)(C)Nc2ccccc21,19,-0.71,13,3,-4,-19
CN1CCN(C(=O)CN(Cc2ccccc2)S(C)(=O)=O)CC1,-13,0.27,2,1,nt,13
COC(=O)c1ccccc1N(Cc1ccccc1)S(C)(=O)=O,-6,-0.92,-3,-2,1,6
CCSc1nnc(NC(=O)CSc2c(Cl)cccc2Cl)s1,2,-3.2*,-1,3,nt,-2
